Among the test systems are HT29 colon; SNB-75 CNS; U251 CNS; PC-3 prostate; UACC-62 melanoma; LOX IMVI melanoma; SK-MEL-28 melanoma; SK-MEL-2 melanoma; EKVX NSCLC; SN12C renal; UO-31 renal; TK-10 renal; ACHN renal; CAKI-1 renal; CCRF-CEM leukemia; SNB-19 CNS; A498 renal; MOLT-4 leukemia; SK-MEL-5 melanoma.
Common to all, as to assay: NCI-60 one-dose screen, 48 h (100 = growth as untreated, 0 = no growth, -100 = all killed)
Common to all, as to conditions: 10 µM unless noted

Values joined by “and” are separate entries in the source; they are usually repeats but may differ in a detail not shown here. Equal entries are not always repeated. This is part of a sample that, as a whole, favours compounds with a hit. Of some 83,000 tested, about 20% had one in any assay.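 48-hour exposure, single concentration, 96-well plates; percent growth endpoint where 0 means no net growth. Active: below 10.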 A number with no mark means an inactive call. Active and inactive are the calls of the source.

With `CNc1ccc2c(c1)c1ccccc1n2C`, the growth is 115% with HT29 colon; 98.7% with SNB-75 CNS; 95.9% with U251 CNS; 96% in the assay with PC-3 prostate; 100% with UACC-62 melanoma; 99.9% in the assay with LOX IMVI melanoma. Also, the growth in the assay with SK-MEL-28 melanoma was 117%; in the assay on SK-MEL-2 melanoma, 103%; with EKVX NSCLC, 106%; in the assay with SN12C renal, 102%; in the assay on UO-31 renal it was 92.4%; with TK-10 renal, 97.9%. The growth was 114% with ACHN renal, 98.9% in the assay with CAKI-1 renal and 109% in the assay with CCRF-CEM leukemia.

As to `Oc1c(Cl)cc(Cl)c2cccnc12`, the growth with HT29 colon was 63% and 90.4%; in the assay on SNB-75 CNS it was 82.6% and 46.2%; with SNB-19 CNS, 57.4% and 38.9%; with U251 CNS it was 35.5%; in the assay on PC-3 prostate, 50.5% and 30.9%; in the assay with UACC-62 melanoma it was 58.2% and 49.3%. Besides, the growth with LOX IMVI melanoma was 32.5% and 39.4%; in the assay with SK-MEL-2 melanoma, 80% and 60.3%; with EKVX NSCLC, 58.9% and 51.5%; in the assay with SN12C renal it was 57.3%; in the assay on UO-31 renal, 42.8% and 24.9%; with TK-10 renal, 53% and 107%. Also, the growth with ACHN renal is 42%; in the assay with CAKI-1 renal, 46.3% and 51.3%; in the assay with A498 renal, 67.6% and 66.6%; in the assay with CCRF-CEM leukemia it was 31% and 36.4%.

On to `Cc1cc2nc(CS)[nH]c2cc1C`, for which the growth is 89.9% in the assay on HT29 colon; 75.5% with SNB-75 CNS; 93.3% with SNB-19 CNS; 85.1% in the assay on U251 CNS; 84.4% in the assay on UACC-62 melanoma; 88% in the assay with LOX IMVI melanoma. Also, the growth is 89.5% in the assay on SK-MEL-28 melanoma; 101% in the assay with SK-MEL-2 melanoma; 84.8% in the assay on EKVX NSCLC; 102% with SN12C renal; 83.1% with UO-31 renal; 131% in the assay with TK-10 renal. Moreover, the growth with ACHN renal is 92%; with CAKI-1 renal it was 43.9%; in the assay with CCRF-CEM leukemia it was 55%; in the assay with MOLT-4 leukemia it was -39.5% (active).

On to `CC1OC2CC(=O)OC2C2=C1C(=O)c1c(O)cccc1C2=O` (stereo unspecified), for which the growth in the assay with SNB-75 CNS was -100% (active); in the assay on SNB-19 CNS it was 15.9%; in the assay on U251 CNS, -44.8% (active); in the assay on PC-3 prostate it was -35.3% (active); with UACC-62 melanoma, -89.4% (active); in the assay on LOX IMVI melanoma, -91.6% (active). Besides, the growth was -93.5% (active) with SK-MEL-28 melanoma; -61.2% (active) in the assay with SK-MEL-2 melanoma; -53.3% (active) in the assay on EKVX NSCLC; -94.9% (active) with SN12C renal; -90.7% (active) in the assay with UO-31 renal; -96.2% (active) in the assay on TK-10 renal. In addition, the growth with ACHN renal was -97.4% (active); with CAKI-1 renal it was -82.5% (active); with CCRF-CEM leukemia it was 0.534% (active); in the assay on MOLT-4 leukemia, -7.62% (active).

On to `S=C(N/N=C/c1ccccn1)Nc1ccccn1`, for which the growth with HT29 colon is 10.4%; in the assay on SNB-75 CNS it was 46.1%; with SNB-19 CNS it was 50.5%; in the assay with U251 CNS, 10.1%; in the assay with PC-3 prostate, 33.4%; with UACC-62 melanoma, 1.53% (active). Besides, the growth in the assay with LOX IMVI melanoma was 5.96% (active); in the assay on SK-MEL-28 melanoma, 21.5%; with SK-MEL-2 melanoma it was -5.58% (active); in the assay on EKVX NSCLC, 41.4%; in the assay with SN12C renal, 33.7%; with UO-31 renal, 13%. Moreover, the growth with TK-10 renal was 31.4%; in the assay on ACHN renal, 15.9%; in the assay on CAKI-1 renal, 13.2%; in the assay with CCRF-CEM leukemia, -14.8% (active); in the assay on MOLT-4 leukemia it was -27.6% (active).

Take `OC(CNc1ccnc2cc(Cl)ccc12)CNc1ccnc2cc(Cl)ccc12`: the growth with HT29 colon was 7.67% (active); in the assay on SNB-75 CNS, 31.8%; in the assay with SNB-19 CNS, 41.3%; in the assay on U251 CNS, 3.22% (active); in the assay on SK-MEL-5 melanoma, 53.7%; in the assay with UACC-62 melanoma, 88.3%. Also, the growth is -79.2% (active) with LOX IMVI melanoma; -82.7% (active) in the assay on SK-MEL-28 melanoma; 104% in the assay with SK-MEL-2 melanoma; 78.6% in the assay with EKVX NSCLC; 37.9% with SN12C renal; 88.1% in the assay with UO-31 renal. Moreover, the growth was 87.5% in the assay on TK-10 renal, 99% with ACHN renal, 101% in the assay on CAKI-1 renal and -15.8% (active) in the assay with CCRF-CEM leukemia.

In the case of `Cc1ccnc(NC(c2ccccc2)c2ccc3cccnc3c2O)c1` (stereo unspecified), the growth with SNB-75 CNS was 52.2%; with SNB-19 CNS, 40.3%; in the assay on U251 CNS it was 20.4%; in the assay on PC-3 prostate it was 35.3%; in the assay with SK-MEL-5 melanoma, 39.4%; in the assay on UACC-62 melanoma, 26.3%. Further, the growth in the assay with SK-MEL-2 melanoma was 50.4%; in the assay on EKVX NSCLC, 33.5%; in the assay with UO-31 renal, 14.8%; with TK-10 renal, 58.3%; with ACHN renal, 28.5%; in the assay on CAKI-1 renal, 14.7%. Also, the figures for the growth in the assay with A498 renal, in the assay with CCRF-CEM leukemia and in the assay on MOLT-4 leukemia were 77.3%, 16.4% and 18%, respectively.
